60 molecules from paper PMC4336329 (PLoS ONE, 2015) can be followed below.

The campaign covered roughly 310,000 compounds. About 14,000 (4.5%) showed an effect of 50% or more. Effects have a minus sign here. Many of the other results were omitted from the sample, so strong results are more common in it than they were.
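Further: peak tail current of the secondary pulse compared with the same well before compound.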

Chain of human ether-à-go-go-related gene (hERG) potassium channel (Q12809 whole entry, looked up): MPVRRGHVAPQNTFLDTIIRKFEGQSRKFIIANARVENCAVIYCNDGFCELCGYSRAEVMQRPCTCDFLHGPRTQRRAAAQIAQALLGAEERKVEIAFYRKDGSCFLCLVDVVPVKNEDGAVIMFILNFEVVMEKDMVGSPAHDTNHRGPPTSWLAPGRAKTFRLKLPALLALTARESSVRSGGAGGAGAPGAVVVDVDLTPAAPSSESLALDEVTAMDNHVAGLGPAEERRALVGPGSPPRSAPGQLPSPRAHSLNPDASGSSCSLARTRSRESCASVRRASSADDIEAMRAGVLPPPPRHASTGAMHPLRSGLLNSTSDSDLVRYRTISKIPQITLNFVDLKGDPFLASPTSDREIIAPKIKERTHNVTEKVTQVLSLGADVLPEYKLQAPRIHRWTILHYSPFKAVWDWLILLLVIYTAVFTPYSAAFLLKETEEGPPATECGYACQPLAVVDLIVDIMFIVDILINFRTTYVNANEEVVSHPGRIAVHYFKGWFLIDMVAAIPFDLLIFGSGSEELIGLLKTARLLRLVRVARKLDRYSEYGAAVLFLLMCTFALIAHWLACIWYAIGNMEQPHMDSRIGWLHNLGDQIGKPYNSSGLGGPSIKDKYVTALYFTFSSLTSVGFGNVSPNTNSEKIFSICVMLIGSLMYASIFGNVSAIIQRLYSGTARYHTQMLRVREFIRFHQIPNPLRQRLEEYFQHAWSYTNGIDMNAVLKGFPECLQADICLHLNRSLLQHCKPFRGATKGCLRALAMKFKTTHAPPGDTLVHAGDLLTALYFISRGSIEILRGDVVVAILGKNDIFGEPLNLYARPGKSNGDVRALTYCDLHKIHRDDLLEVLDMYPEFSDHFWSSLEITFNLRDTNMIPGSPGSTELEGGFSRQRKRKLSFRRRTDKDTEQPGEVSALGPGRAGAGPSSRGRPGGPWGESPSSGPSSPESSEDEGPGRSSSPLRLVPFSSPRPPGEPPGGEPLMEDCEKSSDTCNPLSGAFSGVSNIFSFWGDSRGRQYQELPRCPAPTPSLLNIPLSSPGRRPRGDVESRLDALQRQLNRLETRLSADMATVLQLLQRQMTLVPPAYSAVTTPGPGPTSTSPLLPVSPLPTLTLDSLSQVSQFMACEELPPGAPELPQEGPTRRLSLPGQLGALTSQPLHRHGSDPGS

This test has as its target human ether-à-go-go-related gene (hERG) potassium channel (human, UniProt Q12809). Put plainly: primary screen, population patch clamp on CHO cells stably expressing hERG; higher = less effect of the substance.
As for `O=C(NC1CCCC1)C1CC(=O)N(CCc2ccccc2)C1` (stereo not drawn), the “hERG current change (%, negative = inhibition) at 10uM” value is recorded as 9.66%.
For `Cc1cc(=O)n2ccsc2n1` the value was 3.28%.
Consider `OCC1(Cc2ccccc2)CCCN(Cc2c[nH]c3ccccc23)C1` (stereo not drawn), for which the “hERG current change (%, negative = inhibition) at 10uM” value stood at -27%.
Turning to `O=C(NCCN1C(=O)S/C(=C\c2ccc(Cl)c(Cl)c2)C1=O)C1COc2ccccc2O1` (stereo not drawn), the “hERG current change (%, negative = inhibition) at 10uM” value worked out at -9.28%.
For the molecule `COc1ccc(C(=O)NCc2ccc(N3CCN(C)CC3)cc2)cc1`, the “hERG current change (%, negative = inhibition) at 10uM” value is reported as 5.1%.
Consider `O=C(CN1CCN(c2ccc(Cl)cc2)CC1)c1ccccc1`, for which the “hERG current change (%, negative = inhibition) at 10uM” value was -6.33%.
For `c1ccc(-n2ncc3c2ncn2nc(-c4ccco4)nc32)cc1`, the “hERG current change (%, negative = inhibition) at 10uM” value amounted to 13.3%.
For `COc1cc2[nH]c3ccccc3c2cc1C`, the “hERG current change (%, negative = inhibition) at 10uM” value is reported as 2.45%.
Consider `COc1cc(NC(=O)CN(c2ccc(C)cc2)S(=O)(=O)c2c(C)noc2C)cc(OC)c1`, for which the “hERG current change (%, negative = inhibition) at 10uM” value is 16.3%.
On to `O=C(CN1C(=O)C2CC=CCC2C1=O)N1CCN(c2ccc([N+](=O)[O-])cc2)CC1` (stereo not drawn), for which the “hERG current change (%, negative = inhibition) at 10uM” value was -71.6%.
With `CC1(C)CN(c2ccc(N3CC(C)(C)C3=O)cc2)C1=O`, the “hERG current change (%, negative = inhibition) at 10uM” value amounted to 4.66%.
In the case of `COc1ccc2cc3cc(C(=O)NCCC(C)C)oc3nc2c1` it was 6.93%.
In the case of `O=C(Nc1ccc(F)cc1)N1CCN(C(=O)C2CCCO2)CC1` (stereo not drawn) it was 2.96%; in that of `O=C(NC(=S)NCCc1ccccn1)c1ccco1`, 17.4%.
Turning to `CC1(C)Cc2nc(N3CCOCC3)c(C#N)cc2CO1`, the “hERG current change (%, negative = inhibition) at 10uM” value is recorded as 7.25%.
`COc1ccc(CNC(=O)C2CC(=O)N(C3CCCCC3)C2)cc1` (stereo not drawn): the “hERG current change (%, negative = inhibition) at 10uM” value is reported as 13.7%.
With `Cc1nc(N)nc(COc2ccccc2)n1`, the “hERG current change (%, negative = inhibition) at 10uM” value is listed as 16.6%.
Regarding `COc1cccc(-c2nc(C#N)c(N3CCN(C(=O)c4ccco4)CC3)o2)c1`, the “hERG current change (%, negative = inhibition) at 10uM” value is recorded as -35.1%.
For `COCC(=O)N1CCC(Oc2ccc(C(=O)N(C)CCCC3CCCC3)cc2)CC1`, the “hERG current change (%, negative = inhibition) at 10uM” value is recorded as -26.9%.
With `N#Cc1nc(-c2ccc(OCc3ccccc3)cc2)oc1NCCCn1ccnc1`, the “hERG current change (%, negative = inhibition) at 10uM” value was found to be -1.96%.
`COc1ccc(NC(=O)COC(=O)CCNS(=O)(=O)c2ccccc2)cc1OC`: the “hERG current change (%, negative = inhibition) at 10uM” value was 23.2%.
`COc1cc(CNCc2ccccn2)ccc1OCC(=O)NC(C)(C)C.Cl`: the “hERG current change (%, negative = inhibition) at 10uM” value was 0.777%.
Turning to `COc1cc(S(=O)(=O)N(Cc2cccnc2)Cc2cccc(OC)c2OC)ccc1-n1cnnn1`, the “hERG current change (%, negative = inhibition) at 10uM” value was determined as -46.5%.
With `COc1cc(/C=C(\C#N)c2nc3ccccc3[nH]2)cc(Br)c1OCc1ccccc1`, the “hERG current change (%, negative = inhibition) at 10uM” value is reported as 0.571%.
For `Cc1c(Br)c([N+](=O)[O-])nn1C(C)C(=O)N1CCc2ccccc2C1` (stereo not drawn), the “hERG current change (%, negative = inhibition) at 10uM” value is reported as -13.4%.
Take `COc1cccc(OCCOc2ccc(/C=C3/SC(=S)NC3=O)cc2)c1`: the “hERG current change (%, negative = inhibition) at 10uM” value is reported as 23%.
As for `CCC1CCCCN1CCNS(=O)(=O)c1ccc2c(c1)CCN2C(C)=O` (stereo not drawn), the “hERG current change (%, negative = inhibition) at 10uM” value was -1.09%.
With `CCN1CCN(CCCN(Cc2ccco2)C(=S)Nc2ccc(C)c(Cl)c2)CC1`, the “hERG current change (%, negative = inhibition) at 10uM” value was -64.8%.
In the case of `CCSc1nnc(-c2cccc(S(=O)(=O)N(CC)CC)c2)n1Cc1ccccc1`, the “hERG current change (%, negative = inhibition) at 10uM” value was -62.6%.
For the molecule `O=S(=O)(NCCc1ccc(F)cc1)c1cccc2cccnc12`, the “hERG current change (%, negative = inhibition) at 10uM” value is given as -0.538%.
As for `CCC12CN3CCN(CC(C3)/C1=N/NC(=O)c1ccncc1)C2`, the “hERG current change (%, negative = inhibition) at 10uM” value is reported as 21.2%.
Take `O=C(COC(=O)/C=C/c1cccc(C(F)(F)F)c1)NCc1ccco1`: the “hERG current change (%, negative = inhibition) at 10uM” value is recorded as 13.5%.
Turning to `CS(=O)(=O)c1ccc(Cl)c(NC(=O)C2CC(=O)N(Cc3ccco3)C2)c1` (stereo not drawn), the “hERG current change (%, negative = inhibition) at 10uM” value is 9.79%.
Regarding `O=C(NCc1cccc(Br)c1)C1CC2Cn3c(nc4ccccc43)C2N1c1ccccc1` (stereo not drawn), the “hERG current change (%, negative = inhibition) at 10uM” value is reported as -20.5%.
For `CCOc1ccccc1N(CC(=O)NC1CCCC1)C(=O)CNC(=O)c1cccs1` the value was -3.75%; for `Cl.OC(COCC1COc2ccccc2O1)CN1CCN(c2ccc(F)cc2)CC1` (stereo not drawn), -79.3%; for `Cc1cc2nnc(SC3CCCCN(C(=O)c4ccc(F)cc4)C3=O)n2c2ccccc12` (stereo not drawn), -13.2%.
With `C1=C(CCNc2ncnc3c2cnn3-c2ccccc2)CCCC1`, the “hERG current change (%, negative = inhibition) at 10uM” value was 8.79%.
Take `O=C(c1ccc(Cl)cc1)N1CCCCC(Cl)C1=O` (stereo not drawn): the “hERG current change (%, negative = inhibition) at 10uM” value is reported as 7.57%.
Regarding `Cc1ccc2c(c1)c(/C=C/c1cc[n+](C)cc1)c(C)n2C.[I-]`, the “hERG current change (%, negative = inhibition) at 10uM” value was -10.9%.
In the case of `CCCCOC(=O)c1ccc(NC(=O)CSCc2n[nH]c(=O)[nH]2)cc1` it was 1.91%; in that of `Cc1ccc2c(c1)NC(=O)C(CC(=O)NCCCN1CCN(c3cc(C)ccc3C)CC1)O2` (stereo not drawn), -61.4%.
As to `c1ccc(CCn2nnnc2C(c2cccnc2)N2CCN(c3ccccc3)CC2)cc1` (stereo not drawn), the “hERG current change (%, negative = inhibition) at 10uM” value was -47.6%.
For the molecule `COc1ccc(-c2nnc3sc(-c4ccccn4)nn23)cc1`, the “hERG current change (%, negative = inhibition) at 10uM” value was -13.2%.
On to `Cc1sc2nc(C3CC3)nc(N3CCN(C(=O)c4ccc(Cl)cc4)CC3)c2c1C.Cl`, for which the “hERG current change (%, negative = inhibition) at 10uM” value is -57.1%.
On to `O=C(c1ccccc1O)N1CCOCC1`, for which the “hERG current change (%, negative = inhibition) at 10uM” value is recorded as 3.51%.
For `CCCN1CCN(CCCNC(=S)Nc2ccc(OC)cc2)CC1` the value was -22.8%; for `O=C(c1ccco1)N1CCN(C(=O)c2ccc(-c3cccc(C(F)(F)F)c3)o2)CC1`, -79.9%.
For `COc1ccc(-n2nnnc2SCC(=O)N2CCCc3ccccc32)cc1OC`, the “hERG current change (%, negative = inhibition) at 10uM” value is reported as -13.4%.
In the case of `O=C(C1COc2ccccc2O1)N1CCN(c2ccccc2Cl)CC1` (stereo not drawn) it was 1.69%; in that of `C=CCN(c1ccccc1)S(=O)(=O)c1cccc(C(=O)NNC(=O)c2ccncc2)c1`, -7.43%.
On to `CC1=C(C(=O)OCC2CCCO2)C(c2ccccc2OC(C)C)C2=C(CC(c3ccco3)CC2=O)N1` (stereo not drawn), for which the “hERG current change (%, negative = inhibition) at 10uM” value was -57.8%.
As to `Cn1c(=O)c2c(nc(Sc3ncccn3)n2Cc2ccccc2Cl)n(C)c1=O`, the “hERG current change (%, negative = inhibition) at 10uM” value amounted to -8.1%.
On to `O=C(CCc1ccccc1)N1CCN(c2ccc(Cl)cc2)CC1`, for which the “hERG current change (%, negative = inhibition) at 10uM” value is recorded as -35.1%.
In the case of `CN(C)CCN(Cc1ccccc1)c1ccccn1.Cl` it was -48.6%; in that of `Nc1ccccc1C(=O)NCCCN1CCN(c2cccc(Cl)c2)CC1`, -71.4%.
As for `CCCCCn1c(C(C)NC(=O)CCC)nc2ccccc21` (stereo not drawn), the “hERG current change (%, negative = inhibition) at 10uM” value is given as -48.4%.
Turning to `CC1CCN(S(=O)(=O)c2ccc3c(c2)N(CC(=O)NCCCOC(C)C)C(=O)CO3)CC1`, the “hERG current change (%, negative = inhibition) at 10uM” value was found to be 12.8%.
In the case of `Cc1cc(N2CCN(C)CC2)nc2ccc(NC(=S)NC3CC3)cc12` it was 3.2%; in that of `O=C(Nc1cccc(Cl)c1)c1cncn1-c1ccc(F)cc1`, -68.1%.
